From PubChem BioAssay (Tox21) come the findings set out here.

Where “and” joins values, the source holds several entries; their conditions need not be identical. Equal entries are not always repeated. Calls of active or inactive are those of the source. Where a call stands in place of a potency, no number is given. Calls come from the whole dose curve; as a rule, active = well fitted curve in the direction sought with a large enough effect in the repeat runs; inconclusive = weak or mixed curves; inactive = flat fitted curve, though single readings scatter.
Potency is the fitted concentration of half-maximal effect; tags give direction and shape of the fitted curve or compound fluorescence and quenching.

The assay in a line: qHTS assay to test for compound auto fluorescence at 460 nm (blue) in HEK293 cells (AID 720678). The note with it: blue autofluorescence 405/460 nm; series mostly up to 91.3 µM. The text has this:
National Center for Advancing Translational Sciences [NCATS]
NIH Chemical Genomics Center [NCGC]
U.S. Environmental Protection Agency [EPA]
National Institutes of Environmental Health Sciences [NIEHS]
National Toxicology Program [NTP]
U.S. Food and Drug Administration [FDA]
Compound auto fluorescence often interferes with screening of the compound library against various biological targets and signaling pathways. Some of these compounds may have fluorophoric properties. Such properties may interfere with the assay outputs resulting in false positives and/or negatives. To decrease such complications and ensure the compound activities are relevant in terms of biological response, the Tox21 10K compound library was screened for auto fluorescence.
From the fluorophores used as reporter signals in our screening assays, the auto fluorescence equivalencies of compounds against three fluorophores have been evaluated: Triamterene, Fluorescein and Rose Bengal sodium for blue, green and red fluorescence, respectively. The fluorescence intensities were measured using Excitation/Emission wavelengths at 405/460nm, 485/535nm and 540/590nm for blue, green and red labels, respectively. This assay includes the blue fluorescence data.
Tox21 Assay Protocol Summary:
2,000 HEK293 cells in 5 uL of culture medium containing 10% dialyzed FBS per well were dispensed into black wall/clear bottom 1536-well plates using a Multidrop Combi Dispenser (Thermo Scientific). The assay plates were incubated for 4-5 hr at 37C to allow cell attachment to the well bottom, followed by the transfer of 23 nL compound or DMSO vehicle by a pintool work station (Kalypsys, San Diego, CA). After the assay plates were incubated overnight at 37C and 5% CO2, fluorescence intensities in the assay plates were measured by an Envision (PerkinElmer, Shelton, CT) plate reader using three labels for measuring blue, green and red fluorescence at […] 460, 535 and 590nm respectively.
In general terms: Quantitative high-throughput screening tests each substance at several concentrations.
For `NC1CCCCC1`, the Potency entry is “inactive”.
Take `O=C1OC2(c3ccccc31)c1cc(Br)c(O)c(Br)c1Oc1c2cc(Br)c(O)c1Br`: the Potency entry was “inactive”.
As to `O=C(O)CC(O)C(=O)O` (stereo not given), the Potency entry was “inactive”.
Take `Nc1c(N=Nc2ccc(-c3ccc(N=Nc4cc(S(=O)(=O)O)c5ccccc5c4N)cc3)cc2)cc(S(=O)(=O)O)c2ccccc12`: the Potency entry is “inactive”.
The result for `CCN(CC)C(=O)c1cccc(C)c1` reads “inactive”; that for `NS(=O)(=O)c1cc2c(cc1Cl)NCNS2(=O)=O`, “inactive”.
In the case of `Cc1cccc(C)c1` it was “inactive”.
For `O=C(O)c1ccccc1`, the Potency result is “inactive”.
The result for `Oc1ccccc1` reads “inactive”; that for `CCCCC1(COC(=O)CCC(=O)O)C(=O)N(c2ccccc2)N(c2ccccc2)C1=O`, “inactive”; that for `NC(CO)(CO)CO`, “inactive”.
As to `C=C1CC[C@H](O)C/C1=C\C=C1/CCC[C@]2(C)[C@@H]([C@H](C)CCCC(C)C)CC[C@@H]12`, the Potency entry is “inactive”.
The result for `CCCCNC(=O)NS(=O)(=O)c1ccc(C)cc1` reads “inactive”.
The result for `O=C(Nc1ncc([N+](=O)[O-])s1)c1cccs1` reads “inactive”; that for `CCCC[P+](CCCC)(CCCC)CCCC`, “inactive”.
The result for `CCCCCCCCCCCC[N+](C)(C)Cc1ccccc1` reads “inactive”.
Take `Cc1ncc([N+](=O)[O-])n1C`: the Potency entry was “inactive”.
In the case of `Nc1ccc([N+](=O)[O-])cc1O` it was “inactive”; in that of `COc1ccc2cc(S(=O)(=O)N[C@H](CC(=O)N[C@H](Cc3ccc(CN4[C@H](C)CCC[C@@H]4C)cc3)C(=O)N(C)C(C)C)c3ccc4c(c3)OCO4)ccc2c1`, “inactive”.
The result for `Nc1c2c(nc3ccccc13)CCCC2` reads “inactive”.
In the case of `NS(=O)(=O)O` it was “inactive”; in that of `C[C@](N)(Cc1ccc(O)c(O)c1)C(=O)O`, “inactive”; in that of `Cc1cc(=O)oc2cc(O)ccc12`, 11.2 µM [fluorescent] (active) and 39.8 µM [fluorescent] (active) and 35.5 µM [fluorescent] (active).
Take `CN1CCC[C@H]1c1cccnc1`: the Potency result was “inactive”.
For `O=c1[nH]cnc2c1ncn2[C@H]1CC[C@@H](CO)O1`, the Potency entry was “inactive”.
With `CN(C)C(=O)Nc1ccc(Cl)c(Cl)c1`, the Potency entry is “inactive”.
The result for `COc1ccc(C(Cl)=C(c2ccc(OC)cc2)c2ccc(OC)cc2)cc1` reads “inactive”; that for `CCOC(N)=O`, “inactive”; that for `CCCCCCCCCCCCCCCC[N+](C)(C)Cc1ccccc1`, “inactive”.
The result for `Nc1ccc(O)c([N+](=O)[O-])c1` reads “inactive”.
In the case of `CCN(Cc1c(F)cccc1Cl)c1c([N+](=O)[O-])cc(C(F)(F)F)cc1[N+](=O)[O-]` it was “inactive”; in that of `CCc1nc(N)nc(N)c1-c1ccc(Cl)cc1`, “inactive”.
For the molecule `COc1ccc2c(c1)c(CC(=O)O)c(C)n2C(=O)c1ccc(Cl)cc1`, the Potency entry is “inactive”.
Turning to `O=C1NS(=O)(=O)c2ccccc21`, the Potency result was “inactive”.
In the case of `CCCCC(CC)C(=O)O` (stereo not given) it was “inactive”; in that of `CN(N=O)C(=O)N[C@@H]1[C@@H](O)[C@H](O)[C@@H](CO)O[C@@H]1O`, “inactive”; in that of `CC1(C)S[C@@H]2[C@H](NC(=O)[C@H](N)c3ccccc3)C(=O)N2[C@H]1C(=O)O`, “inactive”.
The result for `C1=CC2C3C=CC(C3)C2C1` (stereo not given) reads “inactive”.
As for `O=C1NC(=O)C(c2ccccc2)(c2ccccc2)N1`, the Potency result is “inactive”.
For `CCCCOC(=O)c1ccc(O)cc1`, the Potency entry is “inactive”.
